One experiment is described as follows: PubChem AID 1714.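 Also: raw slope of fluorescence over initial fluorescence between 10 and 20 s after thallium.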 As to conditions: HEK293-KCC2 + bumetanide/ouabain, thallium flux FluoZin2; at 10 µM; stronger effect = higher value.
Experiment [1] in a line: compound effects on native HEK Tl+ uptake – HEK cells, counterscreen 1, counter-screen for KCC2 modulator project, confirmation (AID 1716). As to conditions: HEK293 parental cells, thallium flux FluoZin2, ouabain; at 10 µM; baseline-ratio fluorescence slope, 10–20 s after thallium. (Counterscreens check selectivity or assay interference.)
The target of experiment [2] is Solute carrier family 12 member 5 (Homo sapiens) (UniProt Q9H2X9). The experiment is described as follows: modulation of KCC2 thallium flux in HEK cells – cell-based, ouabain, retest, confirmation (AID 1717;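 active = thallium flux slope beyond 3 SD from same-plate DMSO control mean in most replicates, usually higher, sometimes lower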;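 also: slope of initial-normalized fluorescence between seconds 10 and 20 after thallium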). Particulars: HEK293-KCC2, thallium flux FluoZin2 fluorescence, at 10 µM, bidirectional: low = inhibitor, high = activator.
Chain of Solute carrier family 12 member 5 (Homo sapiens) (Q9H2X9 whole entry, looked up): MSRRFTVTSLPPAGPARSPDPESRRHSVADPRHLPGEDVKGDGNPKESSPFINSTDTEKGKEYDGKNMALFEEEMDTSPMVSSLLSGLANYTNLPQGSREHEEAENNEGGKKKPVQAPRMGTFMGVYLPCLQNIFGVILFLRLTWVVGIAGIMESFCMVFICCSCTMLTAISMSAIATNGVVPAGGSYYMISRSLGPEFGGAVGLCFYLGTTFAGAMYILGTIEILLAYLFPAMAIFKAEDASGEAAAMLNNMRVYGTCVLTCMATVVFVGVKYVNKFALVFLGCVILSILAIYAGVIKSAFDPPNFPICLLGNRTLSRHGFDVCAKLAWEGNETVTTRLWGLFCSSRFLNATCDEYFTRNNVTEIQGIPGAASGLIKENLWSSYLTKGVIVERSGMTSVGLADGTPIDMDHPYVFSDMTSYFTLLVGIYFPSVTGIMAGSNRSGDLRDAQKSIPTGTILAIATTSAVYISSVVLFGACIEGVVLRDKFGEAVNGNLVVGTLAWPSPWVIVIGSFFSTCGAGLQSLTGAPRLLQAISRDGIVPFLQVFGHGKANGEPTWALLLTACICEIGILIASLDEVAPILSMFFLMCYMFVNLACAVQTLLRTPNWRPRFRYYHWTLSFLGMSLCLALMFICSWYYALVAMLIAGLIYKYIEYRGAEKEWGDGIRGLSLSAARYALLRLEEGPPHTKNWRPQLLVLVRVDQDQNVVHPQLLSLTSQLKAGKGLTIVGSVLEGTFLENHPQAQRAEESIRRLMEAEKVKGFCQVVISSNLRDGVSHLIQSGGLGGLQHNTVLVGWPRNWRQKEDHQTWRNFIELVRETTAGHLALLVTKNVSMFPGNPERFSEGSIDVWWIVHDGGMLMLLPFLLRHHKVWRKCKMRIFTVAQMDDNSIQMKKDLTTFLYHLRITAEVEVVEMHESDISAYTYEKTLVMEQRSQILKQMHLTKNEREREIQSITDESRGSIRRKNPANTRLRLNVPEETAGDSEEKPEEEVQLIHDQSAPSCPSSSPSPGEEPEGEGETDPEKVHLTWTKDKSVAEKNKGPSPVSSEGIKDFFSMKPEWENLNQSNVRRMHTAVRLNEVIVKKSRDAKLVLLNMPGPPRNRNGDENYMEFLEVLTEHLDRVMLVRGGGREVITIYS
The target is the same in experiment [3]. The experiment is described as follows: retest of KCC2 transport modulation, ouabain-free – cell-based, HEK293 KCC2, thallium flux, FluoZin2, secondary assay 2, confirmation (AID 1715;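 active = thallium flux slope more than 3 SD above or below the plate's solvent-only control mean, mostly below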;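 also: raw slope with 0.1% DMSO as baseline and bumetanide as block control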). As to conditions: HEK293-KCC2, thallium flux FluoZin2 fluorescence; at 10 µM; actives lie on both sides; F/F0 rise rate, 10–20 s post-thallium.
Experiment [4] in a line: native HEK Tl+ uptake effects, second counter-screen – HEK cells, counterscreen 2, counter-screen for KCC2 modulator project, confirmation (AID 1718;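 active = thallium flux slope above the same plate's solvent-control mean plus 3 SD in both duplicate wells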;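 also: run without ouabain in cells lacking the KCC2 cotransporter; slope of fluorescence scaled to its starting value between 10 and 20 s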). Particulars: HEK293 parental, thallium flux FluoZin-2 fluorescence slope; at 10 µM.
Experiment [5] in a line: inhibitors of TNFa-induced NFkB p65 translocation, primary screen, imaging, HUVEC, MLSMR starter and 10KST1 sets (AID 438;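 active = inhibition above 20% together with a positive visual image hit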;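 also: compound added about 3h40 before a 20 min TNFalpha stimulation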;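 as to inhibition: signal is the nuclear over cytoplasmic p65 intensity ratio per well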). As to conditions: HUVEC TNFa-induced p65 nuclear translocation; cell count: measured here: nuclei count (cytotoxicity indicator), at 2.08 µM; inhibition: at 2 µM, stronger effect = higher value, 0% TNFa-plus-vehicle, 100% no-TNFa wells.
The nature of experiment [6]: reduction of polyQ htt aggregates in cells – imaging, exon1htt(103Q)mCFP cells, high-content imaging, primary screen (AID 483;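 active = visual image review flags a hit and inhibition of aggregation exceeds 20%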;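 also: compound exposure lasted 3 days before fixation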;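 as to nuclei count: percent of the per-plate median nuclei count of sample wells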). Particulars: exon1htt(103Q)mCFP cell line, aggregate imaging, at 2 µM; inhibition of aggregation: stronger effect = higher value; nuclei count: measured here: cell count, toxicity.
Experiment [7] can be described thus: endothelial E-selectin expression blockers – imaging, HUVEC, immunofluorescence, MLSMR starter and 10KST1 sets, primary screen (AID 487;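 active = visually confirmed hit in the image check and inhibition above 20%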;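 as to inhibition: signal is fraction of cell area covered by stained E-selectin grains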;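 as to nuclei count: 100% = median nuclei count of all wells on the same plate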). Particulars: HUVEC TNFalpha-induced E-selectin immunofluorescence imaging, at 2 µM; inhibition: stronger effect = higher value; nuclei count: measured here: cell number, toxicity.
Experiment [8] can be described thus: Primary imaging screen for DUSP6 inhibitors that restore phospho-Erk in transfected HeLa cells, chemical complementation (AID 609;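 active = compounds giving at least 50% inhibition in the cell-based MKP-3 phosphatase rescue imaging test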;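 as to inhibition: phospho-Erk level distribution per well compared with pooled transfected vehicle control wells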). As to conditions: HeLa MKP-3 transfected, phospho-Erk imaging KS statistic, at 10 µM, cells stimulated with TPA for 15 min.
Experiment [9] has as its target Dual specificity protein phosphatase 6 (Homo sapiens) (UniProt Q16828). The experiment is described as above. Particulars: HeLa MKP-3 transfected, phospho-Erk imaging KS statistic; at 10 µM; stronger effect = higher value; cells stimulated with TPA for 15 min.
The target in experiment [10] is Voltage-gated potassium channel subunit beta-2 (Rattus norvegicus) (UniProt P62483). The experiment is described as follows: inhibitors of rat Kvbeta2 reductase activity – biochemical, NADPH fluorescence, primary screen (AID 622;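 active = fluorescence slope higher than the sample average by over 3 SD, cut at about -0.22 in these data, passing the limit was not always enough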;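 also: slope of raw intensity against log time taken from 70 to 1610 s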). As to conditions: recombinant KvBeta, 4-cyanobenzaldehyde reduction, at 10 µM, stronger effect = higher value.
Chain of Voltage-gated potassium channel subunit beta-2 (Rattus norvegicus) (P62483 whole entry, looked up): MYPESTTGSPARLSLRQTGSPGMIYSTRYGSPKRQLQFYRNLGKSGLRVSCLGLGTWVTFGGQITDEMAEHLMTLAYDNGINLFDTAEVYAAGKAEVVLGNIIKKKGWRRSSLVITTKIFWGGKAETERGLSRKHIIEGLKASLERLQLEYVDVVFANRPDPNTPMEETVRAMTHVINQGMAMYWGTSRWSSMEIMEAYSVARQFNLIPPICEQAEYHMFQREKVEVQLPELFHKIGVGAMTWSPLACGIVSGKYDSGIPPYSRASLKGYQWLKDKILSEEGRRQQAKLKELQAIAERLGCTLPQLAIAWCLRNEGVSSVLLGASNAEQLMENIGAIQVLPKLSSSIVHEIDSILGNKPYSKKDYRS
For experiment [11] the target is unchanged. The experiment is described as follows: enhancers of rat Kvbeta2 NADPH turnover – biochemical, NADPH fluorescence, primary screen (AID 623;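 active = NADPH fluorescence slope more negative than the mean of all samples by about 3 SD, 99.7% confidence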;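 also: fluorescence intensity change per second fitted from 20 to 320 s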). As to conditions: Recombinant KvBeta, NADPH fluorescence decrease slope, 10 min; at 10 µM; stronger effect = lower value.
In experiment [12] the target is Alpha-2C adrenergic receptor (Homo sapiens) (UniProt P18825). The experiment is described as follows: compounds altering alpha2C-coupled GIRK flux – cell-based, HEK293 alpha2C/GIRK1/2, thallium flux, primary screen (AID 624;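 active = fluorescence slope after compound addition differing from the mean of all screened samples at 99.7% confidence, in either direction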;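 also: slope of fluorescence ratio to pre-addition baseline per second over 15 to 24 s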). As to conditions: thallium flux BTC fluorescence, at 10 µM, actives lie on both sides.
Chain of Alpha-2C adrenergic receptor (Homo sapiens) (P18825 whole entry, looked up): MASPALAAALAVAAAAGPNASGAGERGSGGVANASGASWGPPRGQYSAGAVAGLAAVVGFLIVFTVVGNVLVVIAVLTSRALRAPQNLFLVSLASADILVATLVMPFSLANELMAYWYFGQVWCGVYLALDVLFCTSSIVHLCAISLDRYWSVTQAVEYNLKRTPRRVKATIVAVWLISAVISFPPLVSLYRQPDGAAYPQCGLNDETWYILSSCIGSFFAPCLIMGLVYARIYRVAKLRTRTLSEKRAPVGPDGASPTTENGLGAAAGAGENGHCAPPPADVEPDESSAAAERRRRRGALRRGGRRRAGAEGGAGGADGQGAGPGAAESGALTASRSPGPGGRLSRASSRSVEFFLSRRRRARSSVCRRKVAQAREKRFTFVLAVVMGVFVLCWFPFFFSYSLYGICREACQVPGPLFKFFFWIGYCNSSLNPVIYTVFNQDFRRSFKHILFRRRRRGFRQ
Experiment [13] in a line: loss of swimming-algae plug formation – whole organism, Chlamydomonas reinhardtii, WT vs cilia-less mutant, absorbance, 96-well, primary screen (AID 463189;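 active = inhibition at or above 50% relative to wild type and mutant plate controls; inactive = inhibition below 50%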;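 also: 0% = wild type cc124 cells in DMSO and 100% = ciliumless bld1 mutant cells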). As to conditions: Chlamydomonas reinhardtii gravitaxis, OD600 absorbance, 2 days; at 10 µM; stronger effect = higher value.
The nature of experiment [14]: blockers of RIG-like receptor reporter activation – cell-based, Sendai virus stimulus, luciferase, 10K MLSCN set, TLR/RLR signaling modifier project, primary screen (AID 602276;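 active = inhibition at or above 50% at 10 µM; inactive = inhibition below 50%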;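 also: firefly luciferase from ISG56 promoter only with Renilla not read in this screen; 0% = Sendai virus plus DMSO and 100% = medium plus DMSO without virus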). Particulars: HEK293 RL24 IRF3 luciferase reporter, at 10 µM, stronger effect = higher value. In general terms: Reporter assays use an easily measured gene product as a stand-in for the process of interest.

Experiment [15] is described as follows: TLR3 IRF3 reporter activation blockers – cell-based, poly I:C stimulus, luciferase, 10K MLSCN set, primary screen (AID 602277;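 active = inhibition of the reporter signal at or above 50%; inactive = inhibition below 50%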). Particulars: HEK293-TLR3 RL24 IRF3 luciferase reporter, at 10 µM, stronger effect = higher value.
Experiment [16] deals with Solute carrier family 12 member 5 (Homo sapiens) (UniProt Q9H2X9). The experiment is described as follows: retest of KCC2 transport modulators without sodium – cell-based, HEK293 KCC2, thallium flux, secondary assay, confirmation (AID 1713;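 active = thallium flux slope above the same plate's solvent-only control mean plus 3 SD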). Particulars: FluoZin2 fluorescence, at 10 µM, stronger effect = higher value.
Setting [17] is: measured here: cell density z-score.
Where [18] appears, read: measured here: nuclear c-Myc green intensity z-score.
Setting [19] is: measured here: nuclear pErk red intensity z-score, stronger effect = higher value.

9 molecules from PubChem BioAssay can be followed below.

The inhibition is the drop in the measured response relative to a control, in per cent.

Values joined by “and” are separate entries in the source; they are usually repeats but may differ in a detail not shown here. Equal entries are not always repeated. Some of the results follow. Results filed as inconclusive are left out. Active and inactive are the calls of the source.

Chain of Dual specificity protein phosphatase 6 (Homo sapiens) (Q16828 whole entry, looked up): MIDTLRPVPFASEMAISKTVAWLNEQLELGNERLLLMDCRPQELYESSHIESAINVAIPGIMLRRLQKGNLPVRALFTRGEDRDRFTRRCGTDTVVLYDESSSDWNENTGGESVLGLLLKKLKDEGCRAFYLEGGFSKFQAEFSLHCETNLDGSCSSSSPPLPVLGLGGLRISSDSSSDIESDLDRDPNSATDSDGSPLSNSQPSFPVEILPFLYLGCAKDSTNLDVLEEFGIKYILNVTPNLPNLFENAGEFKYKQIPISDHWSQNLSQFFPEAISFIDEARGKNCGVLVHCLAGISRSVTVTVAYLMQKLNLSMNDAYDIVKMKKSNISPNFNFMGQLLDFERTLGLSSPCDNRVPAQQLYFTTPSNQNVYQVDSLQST

On to `Cc1ccccc1-c1nc(CS(=O)(=O)CC(=O)N2CCc3ccccc3C2)c(C)o1`, for which the normalized thallium flux in “PubChem AID 1714” was 0.00657 (inactive). In addition, the thallium flux rate (normalised fluorescence) in experiment [1] was 0.00685 (inactive). Further, the raw Tl+ flux slope (below DMSO = inhibition, above = activation) in experiment [2] was 0.0154 (active).
For `CCC(CC)NC(=O)CSc1nnc(-c2c[nH]c3ccccc23)o1`, the normalized thallium flux was 0.00461 (inactive) in “PubChem AID 1714” and 0.0248 (active) in [3]. In addition, the thallium flux rate (normalised fluorescence) in experiment [1] is 0.00757 (inactive). Besides, the thallium flux slope in experiment [4] is 0.0106 (inactive).
For `CCN(CC)CCN1C(=O)C(O)=C(C(=O)c2ccco2)C1c1ccccn1` (configuration not stated), the cell count in experiment [5] amounted to 439. Moreover, the inhibition in [5] is -6.3% (inactive); in [7] it was -87.6% (inactive); in [9], 3.5% (inactive); in experiment [13] it was 14.9% (inactive); in experiment [14] it was 15.6% (inactive); in experiment [15] it was 18.9% (inactive). For the same molecule, the inhibition of aggregation in experiment [6] is 16.5% (inactive). For the same molecule, the nuclei count in experiment [6] is 89.2%; in [7] it was 123%. For the same molecule, the z-score in experiment [8] (setting [17]) is 0.101; in experiment [8] (setting [18]) it was -1.41; in experiment [8] (setting [19]), 0.388. The fluorescence slope in experiment [10] was -0.431 (inactive). The NADPH fluorescence slope in [11] is -0.000163 (inactive). Besides, in experiment [12], the slope was 0.005 (inactive).
On to `CCN(CC)CCNC(=O)c1ccc(NC(C)=O)cc1`, for which the cell count in experiment [5] was 497. Besides, the inhibition was -5.5% (inactive) in experiment [5]; 15.6% (inactive) in experiment [7]; 5.79% (inactive) in experiment [9]; -7.67% (inactive) and -9.65% (inactive) in experiment [13]; 12.9% (inactive) in experiment [14]; 42.8% (inactive) in experiment [15]. Besides, in [6], the inhibition of aggregation is -5.6% (inactive). Further, the nuclei count in [6] turned out to be 94.5%; in experiment [7], 104%. Besides, the z-score is -0.982 in experiment [8] (setting [17]), 0.436 in [8] (setting [18]) and 0.661 in [8] (setting [19]). Besides, the fluorescence slope in experiment [10] is -0.442 (inactive). Moreover, the NADPH fluorescence slope in [11] was -5.7e-05 (inactive). In addition, the slope in [12] is 0.00544 (inactive).
With `C[C@@H](C(=O)Nc1ccc2ccccc2c1)[C@@H]1C[C@@]1(C)[C@@H](NC(=O)c1cccnc1)c1ccccc1`, the normalised thallium flux (F/F0 slope) in [16] is 0.00785 (inactive). In experiment [3], the normalized thallium flux was 0.0226 (active). Moreover, in experiment [1], the thallium flux rate (normalised fluorescence) is 0.00775 (inactive). Further, the raw Tl+ flux slope (below DMSO = inhibition, above = activation) in experiment [2] was 0.0135 (active). In addition, the thallium flux slope in experiment [4] was 0.0098 (inactive).
Take `N#Cc1c(-c2ccc(Cl)cc2)c2c([nH]c1=S)CCCC2`: the normalized thallium flux in “PubChem AID 1714” is 0.0281 (active); in [3] it was 0.0403 (active). The thallium flux rate (normalised fluorescence) in experiment [1] is 0.0184 (active). Besides, the raw Tl+ flux slope (below DMSO = inhibition, above = activation) in experiment [2] is 0.0302 (active). The thallium flux slope in experiment [4] is 0.0192 (active).
As for `N#Cc1ccc(C(=O)Nc2nc(-c3cccs3)c(C(=O)C(F)(F)F)s2)cc1`, the normalised thallium flux (F/F0 slope) in experiment [16] is 0.00795 (inactive). Further, the normalized thallium flux in experiment [3] was 0.033 (inactive). For the same molecule, in experiment [1], the thallium flux rate (normalised fluorescence) is 0.00821 (inactive). Moreover, in experiment [2], the raw Tl+ flux slope (below DMSO = inhibition, above = activation) was 0.0191 (inactive).
Take `CC(C)(C)c1ccc(C(=O)NCC(=O)OCN2C(=O)c3ccccc3C2=O)cc1`: the normalized thallium flux in the experiment “PubChem AID 1714” was 0.00471 (inactive); in [3] it was 0.031 (inactive). Further, the thallium flux rate (normalised fluorescence) in experiment [1] is 0.00756 (inactive). The raw Tl+ flux slope (below DMSO = inhibition, above = activation) in experiment [2] was 0.0171 (inactive). The thallium flux slope in [4] is 0.0105 (inactive).
With `C/C(=N\NC(=S)NC1CCCCC1)c1ccc(C)o1`, the figures for the normalized thallium flux (in “PubChem AID 1714”; in [3]) were 0.0335 (active) and 0.0359 (inactive), respectively. Besides, the thallium flux rate (normalised fluorescence) in experiment [1] is 0.017 (active). Moreover, in [2], the raw Tl+ flux slope (below DMSO = inhibition, above = activation) was 0.0406 (active).
